A selection: hits, their analogues and other compounds. The true share with any hit is near 12%.
L3MBTL1 inh = qHTS Assay for the Inhibitors of L3MBTL1. 230,000 compounds, 0.66% hits. AID 485360, 2010. AlphaScreen L3MBTL1–H3K9me1 peptide binding. Potency, µM (doses to about 57.1 µM), for inactives: top-dose activity, negative = inhibition, most hits filed as inhibitors; further: on the % scale 0 is the no-effect control and ±100 the full control effect; nearly all actives have a fitted effect of over 60% in size
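AlphaScreen assay: L3MBTL1 (50 nM final) was preincubated 30 min at room temperature with biotinylated H3(1-15)K9me1 peptide (75 nM final), then 30 min with library compounds; streptavidin donor and nickel chelate acceptor beads (10 ug/mL final) added, 30 min dark.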
HP1b binding inh = HTS for Inhibitors of HP1-beta Chromodomain Interactions with Methylated Histone Tails. AID 540317, 2011. Potency, µM (series often up to 114 µM), inactives show at the highest dose activity change, negative = inhibition, most hits filed as inhibitors. 390,000 compounds, 0.56% hits. AlphaScreen HP1-beta / biotin-H3K9me3 peptide binding. Chromobox protein homolog 1 (Homo sapiens), P83916; further: nearly all actives have a fitted effect of over 70% in size
Target sequence (P83916 whole entry, looked up): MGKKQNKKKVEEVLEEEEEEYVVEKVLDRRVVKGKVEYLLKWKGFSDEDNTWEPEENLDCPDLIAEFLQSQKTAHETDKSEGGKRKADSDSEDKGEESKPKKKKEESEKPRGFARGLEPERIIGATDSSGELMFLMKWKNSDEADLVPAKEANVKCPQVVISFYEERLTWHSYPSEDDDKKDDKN
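AlphaScreen: HP1-beta (50 nM) preformed 30 min with biotin-H3(1-18)K9me3 peptide (50 nM) in PBS pH 7.4, 0.01% Tween-20. Compound added for 30 min at RT, then streptavidin donor/nickel chelate acceptor beads (10 ug/mL) for 30 min.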
G9a inh = qHTS Assay for Inhibitors of Histone Lysine Methyltransferase G9a; Potency, µM (highest dose often 102 µM), inactives show at the highest dose activity, negative = inhibition, usual class: inhibitors; Histone-lysine N-methyltransferase EHMT2 (Homo sapiens), Q96KQ7; 350,000 compounds, 8.8% hits; G9a H3K9 monomethylation, AlphaScreen, 2 h; AID 504332, 2011; further: on the % scale 0 is the no-effect control and ±100 the full control effect; nearly all actives have a fitted effect of over 75% in size
Target sequence (Q96KQ7 913-1193 limits assumed): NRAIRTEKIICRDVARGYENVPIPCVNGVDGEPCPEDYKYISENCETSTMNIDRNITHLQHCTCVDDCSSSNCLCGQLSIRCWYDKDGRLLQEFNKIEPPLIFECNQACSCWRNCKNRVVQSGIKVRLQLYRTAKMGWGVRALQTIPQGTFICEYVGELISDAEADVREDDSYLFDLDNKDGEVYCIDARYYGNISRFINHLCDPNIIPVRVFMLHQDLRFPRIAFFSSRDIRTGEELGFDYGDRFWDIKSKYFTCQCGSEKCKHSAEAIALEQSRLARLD
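Using a bead-based AlphaScreen, monomethylated H3K9 product from 2 h room-temperature reactions (G9a 20 nM, peptide 500 nM, SAM 20 uM) was detected with 0.5 ug/mL rabbit anti-H3K9me1 antibody.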
JMJD2A Tudor inh = qHTS Assay for Inhibitors of JMJD2A-Tudor Domain. AlphaScreen JMJD2A-Tudor / H3K4me3 peptide binding. Potency, µM (top dose mostly 114 µM), for the others: top-dose activity change, negative = inhibition, usual class: inhibitors. 390,000 compounds, 4.4% hits; further: on the % scale 0 is the no-effect control and ±100 the full control effect; nearly all actives have a fitted effect of over 50% in size
BAZ2B inh = qHTS Assay for Inhibitors of BAZ2B; Potency, µM (series often up to 114 µM), for inactives: top-dose activity change, negative = inhibition, most hits filed as inhibitors; AID 504333, 2011; AlphaScreen BAZ2B-H3K14Ac peptide displacement; Bromodomain adjacent to zinc finger domain protein 2B (Homo sapiens), Q9UIF8; 360,000 compounds, 4.4% hits; further: on the % scale 0 is the no-effect control and ±100 the full control effect; nearly all actives have a fitted effect of over 60% in size
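AlphaScreen luminescence quantifies BAZ2B engagement of H3K14Ac peptide; the protein and biotinylated peptide are both at 50 nM final, buffer PBS pH 7.4 with 0.01% Tween-20, all steps at room temperature.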
Sfp inh = qHTS Assay for Inhibitors of Bacillus subtilis Sfp phosphopantetheinyl transferase (PPTase). Biochemical Sfp PPTase activity, qHTS. Potency, µM, for the others: largest response in the series, negative = inhibition, actives largely listed as inhibitors. 310,000 compounds, 3.5% hits;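 further: the enzyme is Sfp with the accession as filed and its product quenches rhodamine fluorescence; 0% = enzyme reaction without inhibitor and -100% = no enzyme wells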
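Fluorescence-quenching assay with 15 nM Sfp, 5 uM rhodamine-CoA and 12.5 uM BHQ-2-labelled ybbR peptide in pH 7.6 Hepes/MgCl2 buffer. Enzyme was pre-incubated with compound for 15 min at room temperature. Rate was taken from the 30-min fluorescence change (525/598 nm).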
Numbers without * were called inactive; ? = inconclusive; . = no result given; [ ] = dose if it differs, or a comment. The call rests on the fitted dose curve; in most records, active means well fitted curve in the direction sought with a large enough effect; inconclusive means small, poorly fitted or top-dose-only effect, or another doubt; inactive means no such curve, though single readings can be large; an effect the other way counts as inactive or inconclusive. Potency means the concentration at half of the fitted maximal effect.

SMILES | L3MBTL1 inh | HP1b binding inh | G9a inh | JMJD2A Tudor inh | BAZ2B inh | Sfp inh
COc1ccccc1NC(=O)Nc1nc(CC(=O)Nc2ccc(F)cc2)cs1 | -8% | 26% | -33% | -1% | -9% | .
COC(=O)C(=O)C/C(=N/Nc1ncnc2ccccc12)c1ccc(Cl)cc1 | . | 11% | 12% | -19% | -2% | 10%
Cc1ccc(NC(=O)CN(C)C(=O)c2ccc(Cl)c([N+](=O)[O-])c2)cc1 | -2% | 9% | 22µM* | -18% | 1% | 8%
CCOC(=O)N1CCN(C(=O)Cc2ccc(Cl)cc2)CC1 | 1% | 35% | -31% | 3% | 4% | 19%
CCC(CC)C(=O)N=C1SC2CS(=O)(=O)CC2N1CCc1ccc(OC)cc1 (stereo not drawn) | . | 22% | 12%[59 µM] | -25% | 10% | -6%
Cc1ccc(N/C=C(\C2OC(=O)c3ccccc32)[N+](=O)[O-])c(C)c1 (stereo not drawn) | . | ? | ? | -21%[11.4 µM] | -32% | -5%
Cc1ccc(N(CC(C)C)S(=O)(=O)c2nnc(NC(=O)c3cccs3)s2)cc1 | . | 64% | 15%[59 µM] | 29% | 13% | .
Cc1nnc(SCc2cc(=O)oc3ccc4ccccc4c23)n1Cc1ccccc1 | -3% | 28% | 35µM* | -30% | -2% | -3%
Cc1cc2c(n1-c1ccc(Cl)cc1)CC(C)(C)CC2=O | . | -7% | -9%[12.7 µM] | ? | ? | -2%
CCN(CC(=O)N1CCOCC1)S(=O)(=O)c1cc(Cl)ccc1Cl | . | 10% | 43% | -15% | 3% | 9%
Cc1nc(SCC(=O)c2cccs2)c2oc3ccccc3c2n1 | . | 39% | 14%[12.7 µM] | 7% | 11% | 79µM*
O=C(NCCNCCO)C1(C(F)(F)F)CC(CCc2ccccc2)CCCO1 (stereo not drawn) | . | 1% | . | -15% | . | -25%
COc1ccc(N2CCN(C(=O)c3ccccc3NS(=O)(=O)c3ccc(C)cc3)CC2)cc1 | . | -19% | 50µM* | ? | ? | 9%
COc1ccc(C(=O)Nc2cc([N+](=O)[O-])ccc2N2CCCC2)cc1 | -5% | 9% | ? | -14% | -31% | 5%
O=C(NCc1ccccc1)c1ccc(-c2ccccc2C(F)(F)F)o1 | 14% | 63% | 40µM* | 17% | 9% | 6%
Nc1cc([N+](=O)[O-])ccc1Nc1ccc(O)cc1 | . | ? | 10µM* | 56µM* | 32µM* | 56µM*
CSc1ccc(CNC(=O)CCc2c(C)nn(-c3ccc(N4CCCC4)nn3)c2C)cc1 | . | -12% | 6%[59 µM] | -27% | 56µM* | .
C[C@@H]1CN(S(=O)C(C)(C)C)[C@@H](CCO)/C1=C\c1ccccc1 (stereo partly drawn) | . | 29% | . | -1% | . | .
O=C(/C=C/c1ccco1)Nc1ccc(Cl)c(S(=O)(=O)N2CCOCC2)c1 | -10% | -13% | 50µM* | ? | ? | ?
O=C(Oc1ccc(Br)cc1C(=S)N1CCCC1)c1ccccc1Cl | -6% | 7% | 7%[0.0925 µM] | -4% | -14% | -5%
COc1cc2c(cc1OC)C(c1ccccc1)CN(C)CC2 (stereo not drawn) | . | . | ? | . | . | -1%
C#CCOCCOCCOCCNc1nc(N2CCN(C(=O)CCCCCCCCCCNC(=O)[C@@H](CCSC)n3cc(CCO)nn3)CC2)nc(N2CCN(C(=O)CCCCCCCCCCNC(=O)[C@H]([C@@H](C)CC)n3cc(CCCCCN)nn3)CC2)n1 | 0% | ? | 19%[2.33 µM] | 56µM* | ? | .
COC(=O)CCCC1=CC2=C(c3ccccc3)C(=O)C(C)(OC(=O)C3CCCC3)C(=O)C2=CN1Cc1ccc(OC)cc1 (stereo not drawn) | . | ? | ? | 50µM* | ? | 2%
S=c1[nH]c2ncccc2o1 | . | -1% | ? | -12% | ? | -24%
CCOc1ccc(-n2c(=O)c3c(C)c(C(=O)N(C)C)sc3n(Cc3cc(C)ccc3C)c2=O)cc1 | . | 13% | 16%[59 µM] | -19% | -5% | .
SMILES | L3MBTL1 inh | HP1b binding inh | G9a inh | JMJD2A Tudor inh | BAZ2B inh | Sfp inh
CCS(=O)(=O)c1ncc(Cl)c(C(=O)N(Cc2ccccc2)Cc2ccco2)n1 | . | 23% | ? | -15% | -19% | .
Cc1cccc(C(=O)Nc2nc3nc(-c4ccccc4)cc(=O)n3[nH]2)c1 | . | 62% | 2%[59 µM] | -22% | ? | .
Oc1ccc2ccccc2c1CNn1cnnc1 | . | 25% | 11µM* | -19% | 0% | -3%
Cc1ccc(NC(=O)C(CC(C)C)NC(N)=O)cc1 (stereo not drawn) | -2% | 20% | 16%[59 µM] | 0% | 11% | 6%
O=C(CCS(=O)(=O)c1ccc(Br)cc1)Nc1ccc(Cl)c(C(F)(F)F)c1 | . | 24% | -32%[59 µM] | -7% | -7%[57.1 µM] | .
CCCCC(CC)CN1C(=O)/C(=C/c2ccncc2)SC1=S (stereo not drawn) | 1% | ? | . | 28µM* | ? | -14%
OC[C@@H]1O[C@](CO)(O[C@H]2O[C@H](CO)[C@@H](O)[C@H](O)[C@H]2O)[C@H](O)[C@H]1O | . | . | 3%[12.7 µM] | . | . | 13%
O=C(Cn1cncn1)N/N=C/c1ccccc1O | . | 45% | . | 56µM* | 79µM* | 18%
CCCNC(=O)OC[C@H]1O[C@@H](CCO/N=C2/C[C@@H](O)[C@@H](O)[C@@H]3[C@@H]4C(=O)N(CC)C(=O)[C@H]4CC[C@@H]23)C=C[C@@H]1Oc1ccc(OC)cc1 | . | . | . | . | . | 7%
O=C(CSc1nnc(CNC(=O)c2ccco2)o1)Nc1ccc(Br)cc1 | . | 24% | 10µM* | -2% | ? | -19%
N#Cc1nc(Nc2ccccc2)nc(NC2CCCCC2)n1 | . | . | . | -1% | . | .
O=C(CCCc1ccccc1)c1ccc2c(c1)OCCO2 | 57% | 373% | 159%[59 µM] | 205% | 222% | -17%
CC1CCCCN1CCn1c(=S)[nH]c2ncccc2c1=O (stereo not drawn) | -4% | -2% | ? | 40µM* | -25% | -21%
Cc1ccc(Cn2c(C)c(CNC3CCCCC3)c(C(=O)O)c2C)cc1 | . | 34% | 10%[59 µM] | -11% | -13% | .
CN1CCN(C(=O)CN(C)S(=O)(=O)c2cc(Cl)ccc2Cl)CC1 | . | 22% | -21% | -5% | 6% | 25%
Cc1ccc(Cl)cc1N1CCN(Cc2nnnn2Cc2ccco2)CC1 | 3% | 17% | ? | -15% | 0% | -20%
CCn1c(C)cs/c1=N\C(=S)Nc1ccccc1C | -25% | -17% | ? | ? | 40µM* | 8%

Screens (PubChem)
